According to PubChem BioAssay AID1159580 (chemical genetic matrix, 2015):
Values joined by “and” are separate entries in the source; they are usually repeats but may differ in a detail not shown here. Identical values can stand only once. Among all 5,500 compounds or so, about 2,000 (36%) were called active. Not shown: some 18% with an inconclusive outcome. Cut-off read from the data, not from the text of the source: active = normalized growth mostly below about 0.91 (no sharp cut-off); inconclusive = no clear call, values can overlap the other calls; inactive = mostly above about 0.92. The list shows a part of the results.

Assay: chemical genetic growth profiling, strain panel (AID 1159580);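 note: tested at 20 µM; growth read once vehicle control cultures reached saturation at 30 °C; 1 = growth at the plate median or of vehicle wells; lower values mean less growth of the strain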
Settings: S. cerevisiae deletion strains, growth OD

Measured: normalized growth

Cn1nnnc1SCC1=C(C(=O)O)N2C(=O)C(NC(=O)C(OC=O)c3ccccc3)C2SC1 (stereo unspecified)
inactive: locus YAL021C, strain ccr4, active compounds read low 1.02 | locus YAL026C, strain drs2, active compounds read low 0.999 | locus YAL030W, strain snc1, active compounds read low 1 | locus YBL061C, strain skt5, active compounds read low 1.01 | locus YBR009C, strain hhf1, active compounds read low 1.04 | locus YBR021W, strain FUR4, active compounds read low 0.986 | locus YBR023C, strain chs3, active compounds read low 0.998 | locus YBR171W, strain sec66, active compounds read low 0.984 | locus YBR229C, strain ROT2, active compounds read low 1 | locus YBR231C, strain swc5, active compounds read low 1.01 | locus YBR279W, strain paf1, active compounds read low 0.999 | locus YCL011C, strain gbp2, active compounds read low 1 | locus YCL016C, strain dcc1, active compounds read low 1 | locus YCL029C, strain bik1, active compounds read low 1.03 | locus YCL061C, strain MRC1, active compounds read low 0.991 | locus YCL069W, strain vba3, active compounds read low 0.992 | locus YCR088W, strain abp1, active compounds read low 0.998 | locus YDL005C, strain med2, active compounds read low 0.991 | locus YDL035C, strain GPR1, active compounds read low 1.01 | locus YDL040C, strain nat1, active compounds read low 1 | locus YDL074C, strain BRE1, active compounds read low 1.02 | locus YDL101C, strain DUN1, active compounds read low 1.01 | locus YDL134C, strain PPH21, active compounds read low 1.01 | locus YDL185W, strain tfp1, active compounds read low 1.01 | locus YDL192W, strain arf1, active compounds read low 1.02 | locus YDR001C, strain nth1, active compounds read low 0.991 | locus YDR069C, strain doa4, active compounds read low 1 | locus YDR101C, strain arx1, active compounds read low 1.03 | locus YDR137W, strain rgp1, active compounds read low 1.02 | locus YDR150W, strain NUM1, active compounds read low 1 | locus YDR159W, strain sac3, active compounds read low 0.979 | locus YDR162C, strain NBP2, active compounds read low 1.01 | locus YDR195W, strain ref2 0.949 | locus YDR297W, strain sur2, active compounds read low 0.992 | locus YDR318W, strain mcm21, active compounds read low 1.02 | locus YDR334W, strain swr1, active compounds read low 0.995 | locus YDR335W, strain msn5, active compounds read low 1 | locus YDR388W, active compounds read low 1.02 | locus YDR392W, strain spt3, active compounds read low 0.995 | locus YDR502C, strain sam2, active compounds read low 1.02 | locus YEL003W, strain gim4, active compounds read low 1 | locus YEL037C, strain rad23, active compounds read low 0.994 | locus YEL061C, strain CIN8 (second series), active compounds read low 0.991 | locus YEL061C, strain CIN8, active compounds read low 1 | locus YER015W, strain faa2, active compounds read low 1 | locus YER016W, strain bim1, active compounds read low 0.997 | locus YER110C, active compounds read low 1.03 | locus YER111C, strain swi4, active compounds read low 0.998 | locus YER155C, strain BEM2 (second series), active compounds read low 0.977 | locus YER155C, strain BEM2, active compounds read low 0.99 | locus YER167W, strain BCK2, active compounds read low 1 | locus YFR010W, strain ubp6, active compounds read low 0.995 | locus YGL078C, strain dbp3, active compounds read low 1.03 | locus YGL086W, strain mad1, active compounds read low 1.01 | locus YGL167C, strain pmr1, active compounds read low 1 | locus YGL173C, strain kem1, active compounds read low 0.997 | locus YGL227W, strain vid30, active compounds read low 0.993 | locus YGL240W, strain doc1, active compounds read low 0.978 | locus YGL248W, strain PDE1, active compounds read low 1.01 | locus YGL253W, strain hxk2, active compounds read low 1.01 | locus YGR078C, strain PAC10, active compounds read low 0.994 | locus YGR135W, strain pre9, active compounds read low 1.02 | locus YGR229C, strain SMI1, active compounds read low 1.01 | locus YGR252W, strain gcn5, active compounds read low 1.03 | locus YHR013C, strain ard1, active compounds read low 1 | locus YHR027C, strain rpn1, active compounds read low 0.995 | locus YHR030C, strain SLT2, active compounds read low 0.999 and 1.01 | locus YHR079C, strain IRE1 (second series), active compounds read low 1.02 | locus YHR079C, strain IRE1, active compounds read low 0.985 | locus YHR094C, strain hxt1, active compounds read low 1.03 | locus YHR129C, strain ARP1, active compounds read low 0.998 | locus YHR142W, strain chs7, active compounds read low 1.02 | locus YHR200W, strain rpn10, active compounds read low 1.02 | locus YIL066C, strain RNR3, active compounds read low 1 | locus YIL073C, strain SPO22, active compounds read low 1.07 | locus YIL125W, strain kgd1, active compounds read low 1.01 | locus YIR030C, strain dcg1, active compounds read low 1.03 | locus YJL092W, strain hpr5, active compounds read low 0.993 | locus YJL095W, strain BCK1 (second series), active compounds read low 1.01 | locus YJL095W, strain BCK1, active compounds read low 1 and 0.969 | locus YJL115W, strain asf1, active compounds read low 0.985 | locus YJL129C, strain trk1, active compounds read low 1 | locus YJL134W, strain LCB3, active compounds read low 1 | locus YJL154C, strain vps35, active compounds read low 1 | locus YJL164C, strain tpk1, active compounds read low 1.01 | locus YJL166W, strain qcr8, active compounds read low 1.01 | locus YJL168C, strain set2, active compounds read low 1.01 | locus YJL187C, strain SWE1 (second series), active compounds read low 1 | locus YJL187C, strain SWE1, active compounds read low 0.986 | locus YJR043C, strain POL32, active compounds read low 1.01 | locus YJR066W, strain TOR1, active compounds read low 0.954
